Experimental findings from ChEMBL document CHEMBL4513216, “Probing the Open Global Health Chemical Diversity Library for Multistage-Active Starting Points for Next-Generation Antimalarials” (ACS Infect Dis, 2020) are described below.

The structures appear in SMILES notation. In all, about 65,000 compounds went through this assay and about 2,100 (3.2%) showed an effect of 50% or more. The median lay at about -52%. The entries come from a sample that favours strong results as a whole.

For the assay, the system named is Plasmodium falciparum. The assay can be described thus: Screen against P. falciparum Asexual Blood Stage (ABS), at 5uM. It counts as functional, Dd2. The note with it: tested at 5 uM.
As to `OCC1(Cc2ccccc2F)CCCN(c2ccc3ccccc3n2)C1` (centres undefined), the INHIBITION was -37.1%.
Under `COc1ncc(NCc2ccc(Cl)c(Cl)c2)cc1C(N)=O` stands -14%; under `CCc1nc(CC(=O)N2CCn3c(nnc3C(C)C)C2)cs1`, -56.3%; under `CCS(=O)(=O)N1CCc2nc(N3CCCC3)nc(N(C)C)c2CC1`, -19.4%.
Under `CN(Cc1ccco1)[C@@H]1CN(Cc2ccoc2)C[C@@H]2CCCO[C@@H]21` stands 60.3%; under `Cc1noc(C(C)C)c1C(=O)NCC1CCN(c2ccccc2)C1` (centres undefined), 35.6%.
Under `Cc1nc(C)c(C(=O)N2C[C@@H](C(=O)O)[C@H](C3CC3)C2)s1` stands -75.7%.
For the molecule `Cc1cnc(C(=O)N[C@H]2CN(CCS(C)(=O)=O)C[C@@H]2C2CC2)cn1`, the INHIBITION was -47.7%.
Under `Cc1cccc(N2CC[C@H]3[C@H](CO[C@@H]3CN(C)Cc3ccco3)C2)n1` stands 7.29%; under `Cc1cnn(CCNCc2csc(-c3ccccc3)n2)c1`, 66.6%; under `COc1ccccc1-c1ncc(CN2CCCC(CCC(N)=O)C2)s1` (centres undefined), -43.7%.
For `COc1ccc(Oc2ccc(C(F)(F)F)cn2)cc1CN1CCCC1`, the INHIBITION is listed as 51.7%.
Under `CCCN1CCC2(CC1)COc1ccccc1S(=O)(=O)N(CC1CC1)C2` stands -32.6%; under `Cc1nc(C2CCCN2CCCn2c(=O)oc3ccccc32)no1` (centres undefined), -44.1%.
Under `O=C(c1cocn1)N1C[C@H]2CCC[C@@]2(COc2ccccn2)C1` stands 52.1%.
Under `Cc1ccc(N[C@@H]2CN(Cc3cc(C)on3)C[C@@H]3CCCO[C@@H]32)nn1` stands -84.9%; under `CCOc1ccnc(N2CCCN(c3nc(C4CC4)ns3)CC2)n1`, 52.1%.
Consider `c1ccc(CN2CCC(NCCc3ccc4c(c3)CCO4)CC2)nc1`, for which the INHIBITION is recorded as 36%.
With `Cc1nc2sccn2c1CNC1(c2ccccc2F)CCCC1`, the INHIBITION was -5.97%.
Under `CN(Cc1cccnc1)C1CC2(CCN(Cc3cccnc3)CC2)C1` stands -8.45%; under `Cc1cccn2cc(CN3CCCC(O)C3)nc12` (centres undefined), -34.8%; under `Cc1cccn2c(CC(=O)N3CCC(CCn4cccn4)CC3)cnc12`, -1.65%.
Under `O=C(NCC1CC1)[C@H]1C[C@H]2OCC[C@H]2N(CCc2ccccc2)C1` stands -62.8%; under `Cn1nc(CN2CCCC2)c2c1CN(CC1CC1)CC2`, -16.8%; under `COCCN1CCN(CC(C)(O)c2cccc(C(F)(F)F)c2)CC1` (centres undefined), 20.5%.
On to `CCc1nccn1-c1cccc(C2CCCN(C3CCCCC3)C2)n1` (centres undefined), for which the INHIBITION was found to be 53.2%.
Under `COc1cccc(CNC2CCCOc3cc(C)ccc32)n1` (centres undefined) stands 68.4%; under `CN(C)CC(C)(C)Cn1cnc(-c2ccccc2)c1-c1ncc[nH]1`, -81.8%; under `Cc1ccsc1CN(Cc1ccccn1)CC(C)C`, -56.9%.
Under `O=C(NCCNC1CCCCC1)c1cccs1` stands -44.7%; under `CC(C)(C)c1cc(CN2C[C@H]3CC[C@@H](C2)N(Cc2ccccn2)C3)n[nH]1`, 47.7%.
As to `CCN(CC)c1nc2ccsc2c(=O)n1CCC(=O)NC1CCCC1`, the INHIBITION is recorded as -39.2%.
Under `CC(C)Oc1ccc(CNC(=O)NCc2ccncc2)cc1F` stands -9.03%.
Under `O=C([C@@H]1COC[C@H]2CN(C3CCCC3)C[C@H]21)N1CCC(F)CC1` stands -68.8%; under `CC(=O)N1CCOC2(CCCN(C(=O)CCN3CCCCC3)C2)C1` (centres undefined), 56%.
Under `CN(C)C(=O)COC[C@]12COC[C@H]1CN(C1CCCC1)C2` stands -77.5%; under `NC(=O)CCC1CCCN(Cc2cnc(N3CCCCC3)nc2)C1` (centres undefined), -84.4%; under `CCn1cc(CNc2ccc3nccnc3c2)cn1`, -14.1%.
In the case of `O=S(=O)(NC1CCC12CCN(CC1CCOCC1)CC2)c1ccccc1` (centres undefined), the INHIBITION is -62.3%.
Under `O=C1C(N2CCOCC2)CCCN1Cc1cccc(C(F)(F)F)c1` (centres undefined) stands -61.2%.
Under `C=C/C=c1\c(=C/C)oc2c(NCc3ccccc3)nc(C)nc12` stands 3.94%.
Under `CCCN1CCC(NC(=O)c2csc(C)c2-c2ccccc2)CC1` stands 28.9%.
With `CC1=N[C@@]2(CC[C@@H]3CN(C(=O)NCc4cccc(F)c4)C[C@@H]32)C(=O)N1`, the INHIBITION was -94.6%.
Under `Nc1cc2c(nn1)CCN(C(=O)CCCC1CCCCC1)C2` stands -83.9%; under `CN(C)c1ccc(NC(=O)NCC2CCOC2)cn1` (centres undefined), 33.3%.
Consider `COc1ccnc(N(C)Cc2csc(C)n2)n1`, for which the INHIBITION is -49.6%.
`O=S(=O)(N1CCCCC1)N1CCCN(CC2CCCO2)CC1` (centres undefined): the INHIBITION is -12.8%.
On to `Cc1ccc2c(c1)C(NC1CCN(C)CC1)CCCO2` (centres undefined), for which the INHIBITION worked out at 66.8%.
Under `CC(C)N(C)C(=O)C1CCN(Cc2cnc3ccccn23)CC1` stands -38.4%; under `c1csc(CN2CCCN(c3ccc(Cn4ccnc4)cn3)CC2)c1`, -41.4%; under `CC(C)NC(=O)NCC1(COc2cnccn2)C[C@@H](O)[C@@H](O)C1` (some centres undefined), -54.9%.
Under `Cc1nnc2ccc(N3CCC(C(=O)Nc4nccs4)CC3)nn12` stands -16.3%; under `O=C(c1cccnc1SC/C=C/c1ccccc1)N1CCOCC(O)C1` (centres undefined), 55.5%.
Under `COc1c(CNCc2ccnc(N3CCCCC3)c2)c(C)nn1C` stands -15.8%.
